Screening results as filed in PubChem BioAssay.
The sample as a whole holds a higher share of hits than the screen did.
BoNT-F LC inh = blocks Botulinum neurotoxin F light chain protease; Multiplex microsphere protease cleavage assay, flow cytometry; inhibition, % at 10 µM; 0.22% of 360,000 active; AID 588497; in the data active = inhibition above about 35%, passing the limit was not always enough; inconclusive = no clear call, values can overlap the other calls; note: plate controls were buffer without enzyme for full effect and enzyme alone for no effect
Bead autofluor = flagged as autofluorescent in microsphere protease counterscreen | compound autofluorescence counterscreen, microsphere flow cytometry; stronger effect = higher value | fluorescence intensity (test concentration not listed) | 3.1% of 360,000 active | AID 624483; in the data active = fluorescence intensity above about 16000; inconclusive = no clear call, values can overlap the other calls
TcdB GH inh = blocks C. difficile toxin B glycohydrolase activity; TcdB glycohydrolase enzymatic assay, plate reader; 0.24% of 350,000 active; P18177; AID 652162; inhibition, % at 9.99 µM; in the data active = inhibition above about 10%
Target sequence (P18177 whole entry, looked up): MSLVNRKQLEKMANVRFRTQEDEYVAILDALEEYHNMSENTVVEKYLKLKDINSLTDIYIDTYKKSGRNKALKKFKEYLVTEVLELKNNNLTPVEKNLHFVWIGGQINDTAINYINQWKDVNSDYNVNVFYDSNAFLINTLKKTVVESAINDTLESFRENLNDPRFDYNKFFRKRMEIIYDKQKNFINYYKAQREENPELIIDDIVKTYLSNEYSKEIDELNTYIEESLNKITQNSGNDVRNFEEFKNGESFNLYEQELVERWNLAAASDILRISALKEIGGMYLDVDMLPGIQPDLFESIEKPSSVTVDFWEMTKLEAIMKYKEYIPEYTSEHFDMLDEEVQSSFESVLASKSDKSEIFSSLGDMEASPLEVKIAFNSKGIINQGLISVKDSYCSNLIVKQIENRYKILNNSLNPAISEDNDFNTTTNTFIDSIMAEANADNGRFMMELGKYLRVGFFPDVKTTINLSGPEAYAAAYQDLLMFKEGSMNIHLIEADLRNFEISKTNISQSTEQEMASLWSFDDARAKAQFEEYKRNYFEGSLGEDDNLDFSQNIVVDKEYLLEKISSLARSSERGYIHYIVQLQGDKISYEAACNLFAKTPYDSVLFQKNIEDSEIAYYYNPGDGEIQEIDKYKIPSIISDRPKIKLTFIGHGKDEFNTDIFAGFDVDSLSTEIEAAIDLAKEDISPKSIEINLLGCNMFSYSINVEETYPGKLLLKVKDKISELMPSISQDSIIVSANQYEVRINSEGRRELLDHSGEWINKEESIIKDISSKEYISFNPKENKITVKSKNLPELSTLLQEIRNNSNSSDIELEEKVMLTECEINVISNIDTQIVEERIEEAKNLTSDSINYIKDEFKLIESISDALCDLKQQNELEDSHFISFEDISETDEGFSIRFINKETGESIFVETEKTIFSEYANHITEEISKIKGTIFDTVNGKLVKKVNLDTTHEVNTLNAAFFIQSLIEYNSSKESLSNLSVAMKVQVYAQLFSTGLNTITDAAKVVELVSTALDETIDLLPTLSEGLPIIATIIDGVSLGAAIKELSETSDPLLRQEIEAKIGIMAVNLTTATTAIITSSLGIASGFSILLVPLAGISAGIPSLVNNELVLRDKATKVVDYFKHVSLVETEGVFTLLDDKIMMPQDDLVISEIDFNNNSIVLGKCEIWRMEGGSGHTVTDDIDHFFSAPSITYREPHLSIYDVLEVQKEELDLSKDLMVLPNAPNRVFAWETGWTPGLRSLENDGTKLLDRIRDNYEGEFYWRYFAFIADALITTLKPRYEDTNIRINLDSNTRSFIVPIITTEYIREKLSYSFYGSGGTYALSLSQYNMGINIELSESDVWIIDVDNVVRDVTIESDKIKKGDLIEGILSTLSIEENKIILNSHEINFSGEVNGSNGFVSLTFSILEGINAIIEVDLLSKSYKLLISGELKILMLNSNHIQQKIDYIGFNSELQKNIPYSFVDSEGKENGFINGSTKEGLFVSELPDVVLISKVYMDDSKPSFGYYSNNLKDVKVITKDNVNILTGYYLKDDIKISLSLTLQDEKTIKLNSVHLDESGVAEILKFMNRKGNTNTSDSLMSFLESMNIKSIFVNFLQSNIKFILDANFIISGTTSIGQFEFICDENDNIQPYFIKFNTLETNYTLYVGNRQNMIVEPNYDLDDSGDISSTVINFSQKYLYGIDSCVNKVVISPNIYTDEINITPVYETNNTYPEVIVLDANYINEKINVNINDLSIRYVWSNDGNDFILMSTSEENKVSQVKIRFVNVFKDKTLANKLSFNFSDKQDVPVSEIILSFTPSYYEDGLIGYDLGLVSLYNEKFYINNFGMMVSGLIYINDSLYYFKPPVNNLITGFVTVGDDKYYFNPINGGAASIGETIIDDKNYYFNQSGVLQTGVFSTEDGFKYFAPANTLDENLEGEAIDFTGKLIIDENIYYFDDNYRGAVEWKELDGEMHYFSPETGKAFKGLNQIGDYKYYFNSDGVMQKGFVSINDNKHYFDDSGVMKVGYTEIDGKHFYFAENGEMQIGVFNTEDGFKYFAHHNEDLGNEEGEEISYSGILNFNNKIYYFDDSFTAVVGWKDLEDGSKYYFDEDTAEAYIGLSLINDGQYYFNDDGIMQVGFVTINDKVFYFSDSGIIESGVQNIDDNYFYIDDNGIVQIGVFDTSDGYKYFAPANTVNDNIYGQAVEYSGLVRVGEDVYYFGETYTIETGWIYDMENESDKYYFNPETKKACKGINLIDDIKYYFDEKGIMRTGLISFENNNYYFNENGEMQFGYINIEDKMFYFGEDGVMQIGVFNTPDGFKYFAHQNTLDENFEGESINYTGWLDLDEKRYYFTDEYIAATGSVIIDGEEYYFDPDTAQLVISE
BoNT A protease = BoNT A light chain protease inhibition. multiplex microsphere protease substrate cleavage, flow cytometry. inhibition, % at 10 µM. 0.17% of 360,000 active; note: plate controls were buffer without enzyme for full effect and enzyme alone for no effect
Anthrax LF inh2 = inhibitors of Bacillus anthracis lethal factor protease | P15917 | multiplex microsphere protease cleavage assay, LF | inhibition, % at 10 µM | 0.12% of 360,000 active | AID 588501; note: plate controls were buffer without enzyme for full effect and enzyme alone for no effect
Active calls of the source: *. Cut-off read from the data, not from the text of the source, unless noted: active = inhibition above about 30%; inconclusive = no clear call, values can overlap the other calls; inactive = below that.

What do the screens show for `O=C(Nc1ccc(Cl)cc1)N1CCCC1`?
BoNT-F LC inh: -3; Bead autofluor: 22686*; TcdB GH inh: 1; BoNT A protease: 0; Anthrax LF inh2: -7

What do the screens show for `CC(C)(C)NC(=O)NC(=O)CN1CCN(S(=O)(=O)c2ccccc2)CC1`?
BoNT-F LC inh: -58; Bead autofluor: 16805*; TcdB GH inh: 1; BoNT A protease: -13; Anthrax LF inh2: -10

Results for C=CCNc1ncnc2c1cnn2-c1ccc(OC)cc1 ?
BoNT-F LC inh: 0; Bead autofluor: 16362*; BoNT A protease: 0; Anthrax LF inh2: -4

What do the screens show for `O=C(Nc1ccccc1F)N1CCCCN2[C@H](C1)[C@@H](c1ccc(C3=CCCC3)cc1)[C@@H]2CO`?
TcdB GH inh: 1

How did Fc1ccc(C(c2nnnn2CCc2ccccc2)N2CCCc3ccccc32)cc1 (stereo unspecified) do in these assays?
BoNT-F LC inh: -33; Bead autofluor: 5148; BoNT A protease: -2; Anthrax LF inh2: -6

What do the screens show for `CCCCn1c(SCC(=O)Nc2nnc(C(C)C)s2)nc2c1c(=O)n(C)c(=O)n2C`?
BoNT-F LC inh: 1; Bead autofluor: 20755*; BoNT A protease: 0; Anthrax LF inh2: 0

How did CCN(CC)S(=O)(=O)c1ccc(C(=O)Nc2ccc(Cc3ccncc3)cc2)cc1 do in these assays?
BoNT-F LC inh: 3; Bead autofluor: 3431; TcdB GH inh: 1; BoNT A protease: -1; Anthrax LF inh2: -8

Results for COC(=O)C1C(c2ccccc2)C(C(=O)N2CCOCC2)C1c1ccccc1 (stereo unspecified) ?
BoNT-F LC inh: -1; Bead autofluor: 22025*; BoNT A protease: inconclusive; Anthrax LF inh2: -2

Results for CCCCCCCCCS(=O)(=O)N/N=C/c1cccc([N+](=O)[O-])c1 ?
BoNT-F LC inh: 1; Bead autofluor: 19668*; BoNT A protease: 3; Anthrax LF inh2: -2

What do the screens show for `COCc1cn(CC[C@@H]2CC[C@@H](NC(=O)Nc3ccc(Cl)cc3)[C@H](CO)O2)nn1`?
TcdB GH inh: 1

How did COc1cccc(C(=O)Nc2cc([N+](=O)[O-])ccc2N2CCN(C)CC2)c1 do in these assays?
BoNT-F LC inh: -9; Bead autofluor: 24311*; TcdB GH inh: 2; BoNT A protease: -4; Anthrax LF inh2: -3

How did O=C(O)CCCNS(=O)(=O)c1ccc(F)cc1 do in these assays?
BoNT-F LC inh: -3; Bead autofluor: 24742*; BoNT A protease: -2; Anthrax LF inh2: -1

What do the screens show for `COc1cc(OC)c(OC)cc1CNC(C)C(O)c1ccccc1` (stereo unspecified)?
BoNT-F LC inh: -3; Bead autofluor: 17763*; BoNT A protease: -3; Anthrax LF inh2: -1

What do the screens show for `COC(=O)c1c(N)nc(C)n1-c1ccc(OC)cc1`?
BoNT-F LC inh: 4; Bead autofluor: 3166; BoNT A protease: 1; Anthrax LF inh2: -4

How did Cc1noc(C)c1CSc1nc2ccccc2s1 do in these assays?
BoNT-F LC inh: -8; Bead autofluor: 5154; BoNT A protease: 1; Anthrax LF inh2: -1

What do the screens show for `COc1ccc(OCC(=O)NNc2c3ccccc3nc3ccccc23)cc1`?
BoNT-F LC inh: -2; Bead autofluor: 16716*; BoNT A protease: 0; Anthrax LF inh2: -6

What do the screens show for `Cc1cc(/C=C2\SC(=S)NC2=O)c(C)n1C1CC1`?
BoNT-F LC inh: 3; Bead autofluor: 20502*; BoNT A protease: 1; Anthrax LF inh2: 3

What do the screens show for `Cc1ccc2c(c1)N(CC(=O)c1cccc(Cl)c1)C(=O)C(C)O2` (stereo unspecified)?
BoNT-F LC inh: -2; Bead autofluor: 23986*; TcdB GH inh: 1; BoNT A protease: -2; Anthrax LF inh2: -4

How did COc1ccc(C(=O)Nc2ccc(S(=O)(=O)N3CCN(C)CC3)cc2)cc1 do in these assays?
BoNT-F LC inh: -7; Bead autofluor: 5222; TcdB GH inh: 1; BoNT A protease: 0; Anthrax LF inh2: 0

Results for COc1cc(OC)c(-c2nn3c(C4CCCCC4)nnc3s2)cc1OC ?
BoNT-F LC inh: -1; Bead autofluor: 10677; TcdB GH inh: 0; BoNT A protease: 0; Anthrax LF inh2: 1

Results for C[C@@H]1CCCCO[C@H](CN(C)Cc2ccncc2)[C@@H](C)CN([C@H](C)CO)C(=O)c2cc(NC(=O)Nc3ccccc3)ccc2O1 ?
TcdB GH inh: 0

What do the screens show for `O=C1c2ccccc2C(=O)N1CCc1nc(-c2ccc(Cl)cc2)no1`?
BoNT-F LC inh: 2; Bead autofluor: 21023*; BoNT A protease: 2; Anthrax LF inh2: -35

What do the screens show for `O=C(Nc1ccccc1C(=O)Nc1ccccn1)c1cc(F)c(F)cc1Cl`?
BoNT-F LC inh: 11; Bead autofluor: 2834; TcdB GH inh: 2; BoNT A protease: 0; Anthrax LF inh2: -2

How did CCCc1ccc(OCc2ccc(C(=O)OC)o2)c(OC)c1 do in these assays?
BoNT-F LC inh: 1; Bead autofluor: 23181*; TcdB GH inh: 1; BoNT A protease: 1; Anthrax LF inh2: -2

How did C[C@H](CO)N1C[C@H](C)[C@@H](CN(C)C(=O)Nc2ccccc2)Oc2ncc(C#CC3CCCC3)cc2C1=O do in these assays?
TcdB GH inh: 0

Results for COC(=O)CN1C(=O)C(C)(C)Oc2ccc(C(=O)NC3CC3)cc21 ?
BoNT-F LC inh: -3; Bead autofluor: 22838*; BoNT A protease: inconclusive; Anthrax LF inh2: 0

How did Cc1cccc(C)c1OCC(O)CNC(C)C (stereo unspecified) do in these assays?
BoNT-F LC inh: 0; Bead autofluor: 2989; BoNT A protease: 0; Anthrax LF inh2: -2

What do the screens show for `COc1ccc2c3c(n(C)c2c1)[C@H](CO)N(C(C)=O)CC31CN(C(=O)Nc2ccc(F)cc2)C1`?
TcdB GH inh: 1

Results for NC(=O)C1(N2CCCCC2)CCN(Cc2ccc(F)cc2)CC1 ?
BoNT-F LC inh: -2; Bead autofluor: 21961*; BoNT A protease: -5; Anthrax LF inh2: 1

What do the screens show for `CS(=O)(=O)Nc1ccc2c(c1)[C@@H]1C[C@H](CC(=O)NCC3CC3)O[C@H](CO)[C@@H]1O2`?
TcdB GH inh: 0

What do the screens show for `O=C(Nc1ccc(F)cc1)N[C@H]1C=C[C@H](CC(=O)N2CCCCC2)O[C@@H]1CO`?
TcdB GH inh: -1

Results for COc1ccc(C)cc1NC(=O)CCNC(=O)c1ccco1 ?
BoNT-F LC inh: -2; Bead autofluor: 2999; TcdB GH inh: 1; BoNT A protease: 0; Anthrax LF inh2: -5

How did CN1C(=O)CC(NNC(=O)c2ccc(Cl)cc2)C1=O (stereo unspecified) do in these assays?
BoNT-F LC inh: -10; Bead autofluor: 22298*; BoNT A protease: -9; Anthrax LF inh2: -3

What do the screens show for `O=C(C[C@H]1C=C[C@@H](NC(=O)NC2CCCCC2)[C@H](CO)O1)NCc1ccc(F)cc1`?
TcdB GH inh: -1
